Assay outcomes from PubChem BioAssay.
This is a sample that favours compounds with a hit; in the whole collection about 2.6% have one here.
p53 reactivation – qHTS assay for re-activators of p53 using a Luc reporter. AID 504706, 2011. H1299 p53-A138V BP100-luciferase reporter, luminescence, 24 h. 320,000 tested, 0.063% active. Potency, µM (titrated, usually from 92.2 µM), inactives show at the highest dose activity change, positive = activation, actives largely listed as activators; active = well fitted activation curve with a large enough effect; inconclusive = small, poorly fitted or top-dose-only effect; inactive = no such curve, though single readings can be large or run the other way; also: potency is read from the fitted curve at half-maximal effect; % of control where 0% means no effect; nearly all actives have a fitted effect of over 45% in size
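H1299 (p53-null), stable ts p53-A138V + BP100-Luc; 1000 cells/well, Opti-MEM/10% FBS; cpd 4 pt, 1:5; 24 h, 37 deg C, 5% CO2; detection reagent 10 min RT; luminescence.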
TRPV1 potentiator – HTS Assay for Compounds that Act as Potentiators of the Vanilloid Receptor 1; Transient receptor potential cation channel subfamily V member 1 (Homo sapiens), Q8NER1; TRPV1-expressing cells, Fluo-8 calcium influx, capsaicin EC20 potentiation; potentiation, % at 8.33 µM; 320,000 tested, 0.02% active; AID 540277, 2011; in the data active = potentiation above about 80%; inconclusive = between about 30% and that limit; also: 0% is about no effect
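Fluo-8 calcium influx in TRPV1-expressing cells, kinetic read (ex 480/em 520 nm). Compound added and read 3 min for agonist activity, followed by capsaicin at EC20 final and 2 min further read for enhancement.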
KCNH2 3.1 block – qHTS for Inhibitors of KCHN2 3.1: Mutant qHTS; Potassium voltage-gated channel subfamily H member 2, brain isoform KCNH2 3.1 (human); U2OS KCNH2 3.1, thallium flux FluxOr; hits give low values; activity change, % (tested at about 1.8 µM); 340,000 tested, 0.95% active;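 active = maximum activity change below -70%; inconclusive = maximum activity change from -70% to -50%; inactive = maximum activity change above -50%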;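 also: thallium influx rate constant from kinetic fluorescence after stimulation buffer; % is scaled to controls: 0 for no effect and ±100 for the full control effect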
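Channel expression came from 3.1 mutant virus (1.77 x 10^8 /mL) applied to suspended U2OS cells for 4 h. Flux was tracked with FluxOr dye plus Red40 quencher, and kinetic rate constants normalized to controls.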
KCNH2 WT inh – qHTS for Inhibitors of KCHN2 3.1: Wildtype qHTS. U2OS, BacMam KCNH2, thallium flux FluxOr; hits give low values. activity change, % at 1.84 µM. 340,000 tested, 0.37% active;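 active = maximum activity change below -70%; inconclusive = maximum activity change between -70% and -50%; inactive = maximum activity change above -50%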; also: % is scaled to controls: 0 for no effect and ±100 for the full control effect
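U2OS cells were transduced with wild-type KCNH2 virus (2.03 x 10^8 / mL) for 4 h at room temperature, then cultured overnight at 37 C. Thallium flux was read with FluxOr dye. Rate constants were normalized to DMSO controls.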
TRPV1 ag – HTS Assay for Compounds that Act as Agonists of the Vanilloid Receptor 1; TRPV1-expressing cells, Fluo-8 calcium influx, agonist mode; activation, % at 8.33 µM; 320,000 tested, 0.19% active; AID 540275, 2011; in the data active = activation above about 80%; inconclusive = between about 30% and that limit; also: 0% is about no effect
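Cells expressing TRPV1 were dye-loaded with Fluo-8 and read kinetically: 10 s baseline, 3 min after compound (agonist portion), then 2 min after EC20 capsaicin (allosteric enhancer portion). Calcium-bound dye fluorescence at 480/520 nm.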
ClpP mod – qHTS Assay for Activators of ClpP; ATP-dependent Clp protease proteolytic subunit (Bacillus subtilis (strain 168)), P80244; purified B. subtilis ClpP, FRET peptide cleavage, 20 min; Potency, µM (series often up to 57.5 µM), for the others: at the top dose activity change, negative = active; 340,000 tested, 1.9% active; active = well fitted falling curve with a large enough effect; inconclusive = small, poorly fitted or top-dose-only effect; inactive = no such curve, though single readings can be large or run the other way; also: potency is read from the fitted curve at half-maximal effect; the source files actives as falling curves though it sought activators and does not explain the sign; nearly all actives have a fitted effect of over 65% in size
Target sequence (P80244 whole entry, looked up): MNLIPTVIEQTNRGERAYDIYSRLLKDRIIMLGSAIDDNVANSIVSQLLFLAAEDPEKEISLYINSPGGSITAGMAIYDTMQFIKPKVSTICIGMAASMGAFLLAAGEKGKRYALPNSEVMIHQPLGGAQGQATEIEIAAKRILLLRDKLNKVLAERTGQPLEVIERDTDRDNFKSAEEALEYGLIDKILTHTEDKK
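Purified B. subtilis ClpP, 10 microg/mL final in Tris/HCl pH8 with KCl, BSA, glycerol and Tween-20, cleaved an Abz/nitrotyrosine-quenched decapeptide. Fluorescence (ex 320, em 430) was read at 0 and 20 min at room temperature. Delta was normalized to 5.8 microM ADEP and DMSO/no-enzyme controls.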
Active calls of the source: *.

Screening COC(=O)C(NC(=O)c1cccnc1Cl)C(C)C (stereo not drawn) returned p53 reactivation 2.2%, TRPV1 potentiator 5.6, KCNH2 3.1 block 8.2, KCNH2 WT inh -120.4* and TRPV1 ag -0.9.
For O=C(N/N=C/c1cc(Br)ccc1O)c1cccc(N2CCCC2=O)c1 the results were p53 reactivation inconclusive, TRPV1 potentiator inconclusive, KCNH2 3.1 block -15.3, KCNH2 WT inh 0.1, TRPV1 ag 5.2 and ClpP mod 1.9%.
Screening O=C(NNC(=O)c1ccccc1O)c1ccc(Br)cc1 returned p53 reactivation 18.0%, TRPV1 potentiator -14.8, KCNH2 3.1 block 3.8, KCNH2 WT inh 3.8 and TRPV1 ag 16.1.
COc1cc(-c2c(-c3ccc4c(c3)OCO4)noc2-c2ccsc2)cc(OC)c1OC was read as ClpP mod -1.6%.
Screening N=c1c(C(=O)NCc2ccco2)cc2c(=O)n3ccccc3nc2n1CC1CCCO1 (stereo not drawn) returned KCNH2 3.1 block -11.5, KCNH2 WT inh -9.8 and ClpP mod 28.2µM*.
For CCCN1CCN(c2nnc(-n3cccc3C(=O)Nc3ccccc3C(F)(F)F)s2)CC1 the results were ClpP mod 1.3%.
`CC(=O)NN=C1CCC(c2ccccc2)CC1` (stereo not drawn) gave p53 reactivation -4.9%, TRPV1 potentiator -0.9, KCNH2 3.1 block 1.4, KCNH2 WT inh -88.2*, TRPV1 ag 5.0 and ClpP mod 1.7%.
COC(=O)c1sccc1NC(=O)c1cccc(OC)c1 was read as p53 reactivation -3.6%, TRPV1 potentiator 3.3, KCNH2 3.1 block 4.4, KCNH2 WT inh 4.8, TRPV1 ag 5.2 and ClpP mod -1.3%.
Cc1csc2c(N3CCN(C(=O)Nc4ccc(OC(F)(F)F)cc4)CC3)ncnc12 was read as p53 reactivation -5.6%, TRPV1 potentiator -3.2, KCNH2 3.1 block -91.7*, KCNH2 WT inh 4.6, TRPV1 ag 13.8 and ClpP mod -0.5%.
COC(=O)c1cc(OC)c(OC)cc1NC(=O)CCCCCN1C(=O)CCC1=O was read as p53 reactivation -8.3%, TRPV1 potentiator -3.7, KCNH2 3.1 block 2.3, KCNH2 WT inh 5.1, TRPV1 ag 0.8 and ClpP mod 28.2µM*.
COC(=O)c1ccc(NC(=O)C2CC2)o1 was read as p53 reactivation 1.8%, TRPV1 potentiator -4.9, KCNH2 3.1 block 5.6, KCNH2 WT inh 4.0, TRPV1 ag 1.5 and ClpP mod 14.1µM*.
`COc1ccc(C(=O)N2CCN(c3ccc(NC(=O)Cc4ccccc4)cc3)CC2)cc1` gave p53 reactivation 6.0%, TRPV1 potentiator 4.5, KCNH2 3.1 block -83.4*, KCNH2 WT inh -24.6, TRPV1 ag 0.8 and ClpP mod 0.2%.
For CCN(Cc1ccccc1)C(=O)CC(=O)N(CC)Cc1ccccc1 the results were p53 reactivation 0.2%, TRPV1 potentiator -3.3, KCNH2 3.1 block 11.5, KCNH2 WT inh -8.0 and TRPV1 ag -0.3.
`CCOC(=O)c1c(-c2ccc(C)s2)csc1NC(=O)c1cccs1` gave p53 reactivation 3.7%, TRPV1 potentiator -3.8, KCNH2 3.1 block 15.3, KCNH2 WT inh 5.8, TRPV1 ag 6.8 and ClpP mod -8.7%.
Screening CCOC(=O)C1CCCN(CC(=O)Nc2c(C(=O)OC)[nH]c3ccc(C)cc23)C1 (stereo not drawn) returned p53 reactivation -13.4%, TRPV1 potentiator -6.7, KCNH2 3.1 block -1.5, KCNH2 WT inh 0.6, TRPV1 ag inconclusive and ClpP mod 31.6µM*.
For Cc1ccc(CN2CCN(CCCn3cnc4c(OCc5ccccc5)ncnc43)CC2)cc1 the results were KCNH2 3.1 block -96.7*, KCNH2 WT inh -127.0* and ClpP mod -3.3%.
Screening COc1ccc(NC(=O)Cn2cnc3c(nc4n3CCCCC4)c2=O)c(OC)c1 returned ClpP mod -2.2%.
For Cc1ccccc1CN1C(=O)CN(S(C)(=O)=O)CC1(C)C(=O)NCc1ccccc1 (stereo not drawn) the results were ClpP mod 0.4%.
`CCOc1ccc(CCNC(=O)c2cccc(-n3c(C)nc4cccnc43)c2)cc1` gave ClpP mod -2.0%.
For Cc1cccc(-n2c(O)c(C=Nc3ccc(O)cc3)c3ccccc3c2=O)n1 the results were p53 reactivation -17.6%, TRPV1 potentiator -9.1, KCNH2 3.1 block 5.6, KCNH2 WT inh -5.2, TRPV1 ag 16.3 and ClpP mod 7.08µM*.
For CCOC(=O)Cc1c(C)nc2c(-c3ccccc3)c[nH]n2c1=O the results were p53 reactivation -12.2%, TRPV1 potentiator 1.8, KCNH2 3.1 block -0.8, KCNH2 WT inh -6.6, TRPV1 ag 4.3 and ClpP mod 15.8µM*.
For CCOc1nc(Nc2ccc(F)cc2)nc(N2CCN(c3ccc(OC)cc3)CC2)n1 the results were p53 reactivation 1.9%, TRPV1 potentiator -10.2, KCNH2 3.1 block inconclusive, KCNH2 WT inh -3.5, TRPV1 ag 4.6 and ClpP mod -27.7%.
Screening CCOc1ccc(C(=O)Nc2c(C(=O)Nc3ccccc3OC)oc3ccccc23)cc1OCC returned ClpP mod -6.1%.
For O=C(Cc1cccs1)Nc1cccc(C(=O)Nc2ccco2)c1 the results were p53 reactivation -6.5%, TRPV1 potentiator -2.4, KCNH2 3.1 block -70.1*, KCNH2 WT inh -10.8, TRPV1 ag 6.7 and ClpP mod 0.8%.
For O=C(CNC(=S)N(Cc1ccccc1)Cc1cccnc1)NC1CCCC1 the results were p53 reactivation -13.4%, TRPV1 potentiator 9.0, KCNH2 3.1 block -2.8, KCNH2 WT inh 18.1, TRPV1 ag -4.1 and ClpP mod -2.3%.
Screening O=S(=O)(NCCc1cn2ccccc2n1)c1ccc(-c2ccccc2)cc1 returned p53 reactivation -12.3%, TRPV1 potentiator 1.2, KCNH2 3.1 block -8.8, KCNH2 WT inh 2.6, TRPV1 ag -0.2 and ClpP mod -4.7%.
For Cc1cccc(CSC(=N)N)c1 the results were p53 reactivation inconclusive, TRPV1 potentiator 9.0, KCNH2 3.1 block 3.4, KCNH2 WT inh 16.4, TRPV1 ag 1.5 and ClpP mod 12.6µM*.
Clc1ccc(Nc2nc(NCc3ccco3)nc3nccnc23)cc1 was read as ClpP mod 2.2%.
Screening CCOC(=O)[C@H]1[C@H]2COc3ccc(OC)cc3[C@@H]2N2C(=O)c3cc(C)ccc3NC(=O)[C@@]12C returned p53 reactivation -9.6%, TRPV1 potentiator 12.4, KCNH2 3.1 block -17.7, KCNH2 WT inh -16.6, TRPV1 ag 98.7* and ClpP mod -2.1%.
